Reference: PubChem BioAssay AID1159580 (chemical genetic matrix, 2015)
In all, about 5,500 compounds went through this assay and about 2,000 (36%) were called active. Inconclusive results (about 18%) are left out. Cut-off read from the data, not from the text of the source: active = normalized growth mostly below about 0.91 (no sharp cut-off); inconclusive = no clear call, values can overlap the other calls; inactive = mostly above about 0.92. Some of the results follow.

Test: chemical genetic growth profiling, strain panel (AID 1159580);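 note: tested at 20 µM; growth read once vehicle control cultures reached saturation at 30 °C; 1 = growth at the plate median or of vehicle wells; lower values mean less growth of the strain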
Conditions: growth OD
[1] = S. cerevisiae deletion strains, locus YAR019C, strain CDC15, active compounds read low
[2] = S. cerevisiae deletion strains, locus YBL105C, strain PKC1, active compounds read low
[3] = S. cerevisiae deletion strains, locus YBR135W, strain CKS1, active compounds read low
[4] = S. cerevisiae deletion strains, locus YBR136W, strain MEC1, active compounds read low
[5] = S. cerevisiae deletion strains, locus YBR160W, strain CDC28, active compounds read low
[6] = S. cerevisiae deletion strains, locus YDL017W, strain CDC7, active compounds read low
[7] = S. cerevisiae deletion strains, locus YDL028C, strain MPS1, active compounds read low
[8] = S. cerevisiae deletion strains, locus YDL101C, strain DUN1, active compounds read low
[9] = S. cerevisiae deletion strains, locus YDL108W, strain KIN28, active compounds read low
[10] = S. cerevisiae deletion strains, locus YDL132W, strain cdc53, active compounds read low
[11] = S. cerevisiae deletion strains, locus YDL214C, strain PRR2, active compounds read low
[12] = S. cerevisiae deletion strains, locus YDR052C, strain DBF4, active compounds read low
[13] = S. cerevisiae deletion strains, locus YDR054C, strain cdc34, active compounds read low
[14] = S. cerevisiae deletion strains, locus YDR226W, strain ADK1, active compounds read low
[15] = S. cerevisiae deletion strains, locus YDR477W, strain SNF1, active compounds read low
[16] = S. cerevisiae deletion strains, locus YER123W, strain YCK3, active compounds read low
[17] = S. cerevisiae deletion strains, locus YER133W, strain GLC7, active compounds read low
[18] = S. cerevisiae deletion strains, locus YFL009W, strain cdc4, active compounds read low
[19] = S. cerevisiae deletion strains, locus YFL029C, strain CAK1, active compounds read low
[20] = S. cerevisiae deletion strains, locus YFR003C, strain YPI1, active compounds read low
[21] = S. cerevisiae deletion strains, locus YFR019W, strain FAB1, active compounds read low
[22] = S. cerevisiae deletion strains, locus YFR028C, strain CDC14, active compounds read low
[23] = S. cerevisiae deletion strains, locus YGR040W, strain KSS1, active compounds read low
[24] = S. cerevisiae deletion strains, locus YGR052W, strain FMP48, active compounds read low
[25] = S. cerevisiae deletion strains, locus YGR092W, strain DBF2, active compounds read low
[26] = S. cerevisiae deletion strains, locus YHR030C, strain SLT2, active compounds read low
[27] = S. cerevisiae deletion strains, locus YHR079C, strain IRE1, active compounds read low
[28] = S. cerevisiae deletion strains, locus YHR082C, strain KSP1, active compounds read low
[29] = S. cerevisiae deletion strains, locus YHR205W, strain SCH9, active compounds read low
[30] = S. cerevisiae deletion strains, locus YIL147C, strain SLN1, active compounds read low
[31] = S. cerevisiae deletion strains, locus YJL095W, strain BCK1, active compounds read low
[32] = S. cerevisiae deletion strains, locus YJL128C, strain PBS2, active compounds read low
[33] = S. cerevisiae deletion strains, locus YJL157C, strain FAR1, active compounds read low
[34] = S. cerevisiae deletion strains, locus YJR016C, strain ILV3, active compounds read low
[35] = S. cerevisiae deletion strains, locus YJR066W, strain TOR1 (second series), active compounds read low
[36] = S. cerevisiae deletion strains, locus YJR066W, strain TOR1, active compounds read low
[37] = S. cerevisiae deletion strains, locus YKL048C, strain ELM1, active compounds read low
[38] = S. cerevisiae deletion strains, locus YKL067W, strain YNK1, active compounds read low
[39] = S. cerevisiae deletion strains, locus YKL101W, strain HSL1, active compounds read low
[40] = S. cerevisiae deletion strains, locus YKL193C, strain SDS22, active compounds read low
[41] = S. cerevisiae deletion strains, locus YKL203C, strain TOR2, active compounds read low
[42] = S. cerevisiae deletion strains, locus YLR113W, strain HOG1, active compounds read low
[43] = S. cerevisiae deletion strains, locus YLR133W, strain CKI1, active compounds read low
[44] = S. cerevisiae deletion strains, locus YLR403W, strain SFP1, active compounds read low
[45] = S. cerevisiae deletion strains, locus YML070W, strain DAK1, active compounds read low
[46] = S. cerevisiae deletion strains, locus YMR001C, strain CDC5, active compounds read low
[47] = S. cerevisiae deletion strains, locus YMR205C, strain PFK2 (second series), active compounds read low
[48] = S. cerevisiae deletion strains, locus YMR277W, strain FCP1, active compounds read low
[49] = S. cerevisiae deletion strains, locus YNL006W, strain LST8, active compounds read low
[50] = S. cerevisiae deletion strains, locus YNL020C, strain ARK1, active compounds read low
[51] = S. cerevisiae deletion strains, locus YNL161W, strain CBK1, active compounds read low
[52] = S. cerevisiae deletion strains, locus YNL183C, strain NPR1, active compounds read low
[53] = S. cerevisiae deletion strains, locus YNL207W, strain RIO2, active compounds read low
[54] = S. cerevisiae deletion strains, locus YNL222W, strain SSU72, active compounds read low
[55] = S. cerevisiae deletion strains, locus YNL307C, strain MCK1 (second series), active compounds read low
[56] = S. cerevisiae deletion strains, locus YOL078W, strain AVO1, active compounds read low
[57] = S. cerevisiae deletion strains, locus YOL136C, strain PFK27, active compounds read low
[58] = S. cerevisiae deletion strains, locus YOR061W, strain CKA2, active compounds read low
[59] = S. cerevisiae deletion strains, locus YOR119C, strain RIO1, active compounds read low
[60] = S. cerevisiae deletion strains, locus YOR231W, strain MKK1, active compounds read low
[61] = S. cerevisiae deletion strains, locus YOR329C, strain SCD5, active compounds read low
[62] = S. cerevisiae deletion strains, locus YPL031C, strain PHO85, active compounds read low
[63] = S. cerevisiae deletion strains, locus YPL153C, strain RAD53, active compounds read low
[64] = S. cerevisiae deletion strains, locus YPL204W, strain HRR25, active compounds read low
[65] = S. cerevisiae deletion strains, locus YPL209C, strain IPL1, active compounds read low
[66] = S. cerevisiae deletion strains, locus YPL256C, strain CLN2, active compounds read low
[67] = S. cerevisiae deletion strains, locus YPR025C, strain CCL1, active compounds read low
[68] = S. cerevisiae deletion strains, locus YPR106W, strain ISR1, active compounds read low
[69] = S. cerevisiae deletion strains, locus YPR111W, strain DBF20, active compounds read low
[70] = S. cerevisiae deletion strains, strain NNK1, active compounds read low
[71] = S. cerevisiae deletion strains, strain TSCII, active compounds read low

Measured: normalized growth

CC(C)(C)c1ccc(C(=O)NNC(=S)Nc2ccc(Cl)cc2)cc1
inactive: [1] 0.958 | [2] 0.978 | [3] 0.972 | [4] 0.974 | [5] 0.965 | [6] 0.983 | [7] 0.936 | [8] 0.978 | [9] 0.96 | [10] 0.971 | [11] 0.932 | [12] 0.986 | [13] 0.968 | [14] 0.954 | [15] 0.931 | [16] 0.895 | [17] 0.949 | [18] 0.937 | [19] 0.96 | [20] 0.98 | [21] 0.98 | [22] 0.957 | [23] 0.939 | [24] 0.974 | [25] 0.862 | [27] 0.916 | [28] 0.984 | [29] 0.904 | [30] 0.973 | [31] 0.898 | [32] 0.93 | [33] 0.953 | [34] 0.986 | [35] 0.845 | [36] 0.903 | [37] 0.996 | [38] 0.909 | [39] 0.91 | [40] 0.97 | [41] 1.01 | [42] 0.878 | [43] 0.938 | [44] 0.96 | [45] 0.921 | [46] 0.953 | [47] 0.933 | [48] 0.949 | [49] 0.981 | [50] 0.933 | [51] 0.986 | [52] 0.962 | [53] 0.971 | [54] 0.976 | [55] 0.896 | [56] 0.97 | [57] 0.919 | [58] 0.969 | [59] 0.964 | [60] 0.916 | [61] 0.983 | [62] 0.927 | [63] 0.873 | [64] 0.907 | [65] 0.968 | [67] 0.979 | [68] 0.984 | [69] 0.927 | [70] 0.997 | [71] 0.974
active: [26] 0.731 | [66] 0.839

O=C(NNC(=S)Nc1ccc(Cl)cc1)c1ncc(C(F)(F)F)cc1Cl
inactive: [1] 0.968 | [2] 0.99 | [3] 0.992 | [4] 0.985 | [5] 0.994 | [6] 0.989 | [7] 0.988 | [8] 0.985 | [9] 0.986 | [10] 0.966 | [11] 0.956 | [12] 0.991 | [13] 0.961 | [14] 0.982 | [15] 0.935 | [16] 0.863 | [17] 0.94 | [18] 0.975 | [19] 0.973 | [20] 0.991 | [21] 1 | [22] 0.984 | [23] 0.929 | [24] 0.942 | [25] 0.755 | [26] 0.901 | [27] 0.768 | [28] 1.08 | [29] 0.981 | [30] 0.972 | [31] 0.791 | [32] 0.971 | [33] 0.912 | [34] 0.974 | [35] 0.885 | [36] 1.01 | [37] 0.986 | [38] 0.95 | [39] 0.926 | [40] 0.984 | [41] 1.01 | [42] 0.886 | [43] 0.932 | [44] 0.91 | [45] 0.93 | [46] 0.986 | [47] 0.956 | [48] 0.966 | [49] 0.991 | [50] 0.929 | [51] 0.981 | [52] 0.854 | [53] 0.973 | [54] 0.979 | [55] 0.912 | [56] 0.972 | [57] 0.939 | [58] 0.925 | [59] 0.962 | [60] 0.843 | [61] 0.99 | [62] 0.901 | [63] 0.882 | [64] 0.86 | [65] 0.992 | [66] 0.875 | [67] 0.98 | [68] 0.987 | [69] 0.987 | [70] 0.995 | [71] 0.968

Cc1nn(-c2ccccc2)nc1C(=O)NNC(=S)Nc1ccc(Cl)cc1
inactive: S. cerevisiae deletion strains, locus YAL013W, strain DEP1, active compounds read low 0.957 | S. cerevisiae deletion strains, locus YBR229C, strain ROT2, active compounds read low 0.983 | S. cerevisiae deletion strains, locus YCL061C, strain MRC1, active compounds read low 1.04 | S. cerevisiae deletion strains, locus YGR078C, strain PAC10, active compounds read low 0.991 | [26] 0.889 | S. cerevisiae deletion strains, locus YHR087W, strain rtc3, active compounds read low 0.988 | S. cerevisiae deletion strains, locus YJL187C, strain SWE1, active compounds read low 0.954 | S. cerevisiae deletion strains, locus YJR043C, strain POL32, active compounds read low 0.985 | S. cerevisiae deletion strains, locus YLR058C, strain SHM2 (second series), active compounds read low 1.01 | S. cerevisiae deletion strains, locus YLR085C, strain ARP6, active compounds read low 0.82 | S. cerevisiae deletion strains, locus YLR262C, strain YPT6, active compounds read low 0.858 | S. cerevisiae deletion strains, locus YML094W, strain GIM5, active compounds read low 0.904 | S. cerevisiae deletion strains, locus YMR263W, strain SAP30, active compounds read low 1.01 | S. cerevisiae deletion strains, locus YNL153C, strain GIM3, active compounds read low 1.04 | S. cerevisiae deletion strains, locus YNL322C, strain KRE1, active compounds read low 1.02 | S. cerevisiae deletion strains, locus YPL241C, strain CIN2, active compounds read low 0.929 | S. cerevisiae deletion strains, locus YPR135W, strain CTF4, active compounds read low 0.969
active: S. cerevisiae deletion strains, locus YEL061C, strain CIN8, active compounds read low 0.866 | S. cerevisiae deletion strains, locus YJR075W, strain HOC1, active compounds read low 1.33 [resistant] | S. cerevisiae deletion strains, locus YLR039C, strain RIC1, active compounds read low 0.785 | S. cerevisiae deletion strains, locus YNL298W, strain CLA4 (second series), active compounds read low 0.835 | S. cerevisiae deletion strains, locus YNR030W, strain Alg12, active compounds read low 0.854 | S. cerevisiae deletion strains, locus YPL055C, strain LGE1, active compounds read low 0.814 | S. cerevisiae strains, strain wild type, active compounds read low 0.887

S=C(Nc1ccc(Cl)cc1)Nc1ccc(Cl)cc1
active: [12] 0.894 | [26] 0.662 | [42] 0.717 | [66] 0.819
inactive: [1] 0.912 | [2] 0.915 | [3] 0.938 | [4] 0.928 | [5] 0.926 | [6] 0.921 | [7] 0.935 | [8] 0.96 | [9] 0.933 | [10] 0.927 | [11] 0.855 | [13] 0.912 | [14] 0.95 | [15] 0.861 | [16] 0.791 | [17] 0.828 | [18] 0.925 | [19] 0.92 | [20] 0.922 | [21] 0.864 | [22] 0.915 | [23] 0.847 | [24] 0.811 | [25] 0.703 | [27] 0.807 | [28] 0.902 | [29] 0.881 | [30] 0.926 | [31] 0.814 | [32] 0.903 | [33] 0.827 | [34] 0.922 | [35] 0.83 | [36] 0.772 | [37] 0.944 | [38] 0.853 | [39] 0.888 | [40] 0.926 | [41] 0.871 | [43] 0.839 | [44] 0.835 | [45] 0.825 | [46] 0.922 | [47] 0.871 | [48] 0.918 | [49] 0.937 | [50] 0.837 | [51] 0.918 | [52] 0.779 | [53] 0.893 | [54] 0.936 | [55] 0.783 | [56] 0.921 | [57] 0.848 | [58] 0.808 | [59] 0.878 | [60] 0.836 | [61] 0.923 | [62] 0.82 | [63] 0.845 | [64] 0.778 | [65] 0.923 | [67] 0.932 | [68] 0.931 | [69] 0.931 | [70] 0.932 | [71] 0.906
